Measurements published in PubChem BioAssay (EPA / NIEHS).
Results filed as inconclusive are left out. Active and inactive are the calls of the source. How the source made its calls, unless noted: active means hit-call score of the fitted dose curve at least 0.9, where 1 is the maximum; inconclusive means response in the unintended direction; inactive means score below 0.9.

Key:
[1] = CCTE_Deisenroth_AIME_384WELL_CTox_Active: Cytotoxicity Assessment (CTOX) in CCTE's 384-well Estrogen Receptor Transactivation Assay with AIME metabolic competence (metabolism positive), Deisenroth Lab (AID 2284037);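 further: chemicals first conditioned 2 h by alginate-bound induced rat liver S9 before cells; activity means signal loss indicating cell death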
How it was run: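 Cytotoxicity in VM7Luc4E2 breast cells, 24 hour, measured as protease-substrate fluorescence loss, after 2-hour metabolic conditioning with induced rat hepatic S9 in alginate microspheres. Concentrations 0.002 - 200 uM, 10 points, bidirectional fitting.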

[2] = CCTE_Deisenroth_AIME_384WELL_CTox_Inactive: Cytotoxicity Assessment (CTOX) in CCTE's 384-well Estrogen Receptor Transactivation Assay without AIME metabolic competence (metabolism negative), Deisenroth Lab (AID 2284039);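 further: cell viability via live-cell protease substrate cleaved to fluorescent probe; cells exposed 24 h to medium preincubated 2 h with alginate-water beads without S9; loss of fluorescence signal means loss of viability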
How it was run: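 VM7Luc4E2 human breast cells received conditioned medium from a 2 h incubation of chemical with alginate-water microspheres (no S9), then were exposed 24 h. Viability was read as protease-substrate cleavage to a fluorescent probe; loss of signal was fitted bidirectionally over 0.002–200 uM.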

[3] = target: Estrogen receptor (Homo sapiens) (UniProt P03372); assay: CCTE_Deisenroth_AIME_384WELL_LUC_Active: CCTE's 384-well Estrogen Receptor Transactivation Assay with AIME metabolic competence (ERTA luciferase; metabolism positive), Deisenroth Lab (AID 2284030)
How it was run: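 Estrogenic luciferase signal in VM7Luc4E2 cells is measured at 24 hour, after chemicals have been preconditioned 2 hours with PB/BNF-induced rat hepatic S9 in alginate. Gain of signal is fitted relative to 17beta-estradiol, across 0.002 - 200 uM.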

[4] = target: Estrogen receptor (Homo sapiens) (UniProt P03372); assay: CCTE_Deisenroth_AIME_384WELL_LUC_Inactive: CCTE's 384-well Estrogen Receptor Transactivation Assay without AIME metabolic competence (ERTA luciferase; metabolism negative), Deisenroth Lab (AID 2284038);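 further: hits raise estrogen receptor luciferase signal so potencies reflect agonists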
How it was run: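 Metabolism-negative mode: chemicals (10-point, 0.002–200 uM) held 2 h with alginate-water microspheres, then conditioned medium applied to VM7Luc4E2 cells for 24 h. Luciferase induction referenced to 17beta-estradiol.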

[5] = target: Estrogen receptor (Homo sapiens) (UniProt P03372); assay: CCTE_Deisenroth_AIME_384WELL_LUC_Shift: CCTE's 384-well Estrogen Receptor Transactivation Assay with AIME metabolic competence data shift (ERTA luciferase; difference in metabolism positive and negative), Deisenroth Lab (AID 2284041; active means hit-call score of the fitted dose curve at least 0.9, where 1 is the maximum; inactive means score below 0.9;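 further: shift is response with S9 minus without S9 so positive means metabolism raised ER signal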)
How it was run: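 Test chemicals (0.002–200 uM, 10-point) were pre-incubated 2 h with alginate microspheres containing phenobarbital/beta-naphthoflavone-induced male Sprague Dawley rat liver S9 or water, then medium was transferred to VM7Luc4E2 cells for 24 h luciferase readout; shift = S9-positive minus S9-negative normalized response.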

[6] = CCTE_Shafer_MEA_dev_firing_rate_mean: CCTE's Neural Network Formation Assay for Mean Firing Rate, Shafer Lab (AID 2284031; active means hit-call score of the fitted dose curve at least 0.9, where 1 is the maximum; inactive means score below 0.9;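 on AC50: curve fitted for loss of firing so AC50 reflects decreased mean firing rate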)
How it was run: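 Rat primary cortical neurons were seeded on multielectrode arrays and treated from plating through day 12, with redosing at each feed. Spontaneous spiking was recorded four times; mean firing rate AUC was fitted downward against DMSO.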

[7] = CCTE_Shafer_MEA_dev_per_burst_spike_percent: CCTE's Neural Network Formation Assay for Percent of Spikes in a Burst, Shafer Lab (AID 2284032; active means hit-call score of the fitted dose curve at least 0.9, where 1 is the maximum; inactive means score below 0.9;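 on AC50: fitted as a decrease in burst spike percentage below DMSO baseline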)
How it was run: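 Rat primary cortical neurons on 16-electrode MEA wells, dosed from plating day 0 for 12 days with renewal on DIV 5 and 9; spikes-in-bursts percentage averaged over bursting electrodes, collapsed as AUC across days 5, 7, 9, 12; loss direction versus DMSO.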

[8] = CCTE_Shafer_MEA_dev_active_electrodes_number: CCTE's Neural Network Formation Assay for Number of Active Electrodes, Shafer Lab (AID 2284040);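 on AC50: potency for loss of active electrodes versus DMSO so lower counts are hits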
How it was run: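 Primary rat cortical neurons on 16-electrode MEA wells, exposed from day 0 through day 12 with compound renewed at DIV 5 and 9 feeds. Active electrodes (mean firing ≥5 spikes/min) counted at DIV 5, 7, 9, 12; trapezoidal AUC across days, loss-of-signal versus DMSO.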

[9] = CCTE_Shafer_MEA_dev_burst_rate: CCTE's Neural Network Formation Assay for Burst Rate, Shafer Lab (AID 2284042; active means hit-call score of the fitted dose curve at least 0.9, where 1 is the maximum; inactive means score below 0.9;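 on AC50: potency for loss of burst rate below DMSO control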)
How it was run: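 Rat primary cortical cultures on PEI/laminin MEA; compound from plating, re-dosed at DIV 5, 9 media change. Single-electrode bursts/recording length, well mean of active electrodes; AUC over DIV 5–12 recordings; loss-of-signal vs DMSO.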

[10] = CCTE_Shafer_MEA_dev_bursting_electrodes_number: CCTE's Neural Network Formation Assay for Number of Bursting Electrodes, Shafer Lab (AID 2284043);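 on AC50: potency is for loss of bursting electrodes relative to DMSO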
How it was run: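 Read-out is the per-well number of electrodes bursting at least once every 2 minutes, recorded on days 5, 7, 9 and 12 and collapsed by trapezoidal area under the curve. Cultures were primary rat cortical neurons on MEA plates, treated continuously from plating.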

Sequence of Estrogen receptor (Homo sapiens) (P03372 whole entry, looked up): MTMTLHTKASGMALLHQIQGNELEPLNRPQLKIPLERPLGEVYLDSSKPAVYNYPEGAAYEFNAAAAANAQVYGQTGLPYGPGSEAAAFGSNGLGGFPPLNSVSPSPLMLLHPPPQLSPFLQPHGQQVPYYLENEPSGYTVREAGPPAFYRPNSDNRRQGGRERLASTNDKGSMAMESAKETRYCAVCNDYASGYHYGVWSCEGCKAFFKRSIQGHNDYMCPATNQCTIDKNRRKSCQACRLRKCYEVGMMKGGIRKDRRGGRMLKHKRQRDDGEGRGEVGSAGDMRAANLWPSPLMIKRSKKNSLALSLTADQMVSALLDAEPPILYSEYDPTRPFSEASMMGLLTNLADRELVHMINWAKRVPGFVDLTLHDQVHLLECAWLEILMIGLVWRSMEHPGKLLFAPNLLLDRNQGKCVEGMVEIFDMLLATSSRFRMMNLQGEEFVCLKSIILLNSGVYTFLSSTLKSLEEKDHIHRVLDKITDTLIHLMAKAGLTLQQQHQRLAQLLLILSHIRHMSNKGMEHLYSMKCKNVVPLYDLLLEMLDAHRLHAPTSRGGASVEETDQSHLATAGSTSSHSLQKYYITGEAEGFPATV

O=C[C@@H](O)[C@H](O)[C@H](O)CO
outcome [1]: inactive | outcome [2]: inactive

CC(=O)OCCOC(C)=O
outcome [3]: inactive | outcome [1]: inactive | outcome [4]: inactive | outcome [2]: inactive | outcome [5]: inactive

CCCCCCCCCC=O
outcome [3]: inactive | outcome [4]: inactive | outcome [5]: inactive

c1ccc2c(c1)c1cccc3ccc4cccc2c4c31
outcome [6]: inactive | outcome [7]: inactive | AC50 [8]: 3190 nM (active) | outcome [9]: inactive | AC50 [10]: 3330 nM (active)

O=C(O)c1ccc([N+](=O)[O-])cc1
outcome [1]: inactive | outcome [2]: inactive

CCCCCCCCCCCCCC(=O)O
outcome [3]: inactive | outcome [1]: inactive | outcome [4]: inactive | outcome [2]: inactive | outcome [5]: inactive

CCCCCOC(=O)CCC
outcome [1]: inactive

CC1(C)C(=O)N(Br)C(=O)N1Cl
outcome [1]: inactive | outcome [2]: inactive

O=C(O)Cc1cccc2ccccc12
outcome [1]: inactive

NC(=O)NC1NC(=O)NC1=O (stereo not given)
outcome [2]: inactive

CN(C)CCCN
outcome [3]: inactive | outcome [1]: inactive | outcome [4]: inactive | outcome [2]: inactive | outcome [5]: inactive

OC1OC[C@@H](O)[C@H](O)[C@H]1O (stereo not given in full)
outcome [1]: inactive

CC1(C)[C@@H]2CC[C@@]1(C)[C@H](O)C2
outcome [1]: inactive | outcome [2]: inactive

CCC(=O)/C=C/C1C(C)=CCCC1(C)C (stereo not given)
outcome [2]: inactive

NCCCCCCN
outcome [1]: inactive | outcome [2]: inactive

O=C(O)c1ccc(C(=O)O)cc1
outcome [2]: inactive

CN(C)C(=N)N=C(N)N
outcome [6]: inactive | outcome [7]: inactive | outcome [8]: inactive | outcome [9]: inactive | outcome [10]: inactive

O=C(Cl)c1cccc(C(=O)Cl)c1
outcome [1]: inactive

OCCOCCOCCOCCO
AC50 [3]: 0.342 nM (active) | outcome [1]: inactive | AC50 [4]: 1.71 nM (active) | outcome [2]: inactive | outcome [5]: inactive

CC(C)=CCCC(C)CC=O (stereo not given)
outcome [1]: inactive | outcome [2]: inactive

CCCC1CCC(=O)O1 (stereo not given)
outcome [1]: inactive | outcome [2]: inactive

Cc1ccc(O)c(C(C)(C)C)c1
outcome [1]: inactive

NCCCN1CCOCC1
outcome [3]: inactive | outcome [1]: inactive | outcome [4]: inactive | outcome [2]: inactive | outcome [5]: inactive

O=C1C(c2[nH]c3ccc(S(=O)(=O)O)cc3c2O)=Nc2ccc(S(=O)(=O)O)cc21
outcome [2]: inactive

CCCCCCCCCCCCCOS(=O)(=O)O
AC50 [1]: 156000 nM (active) | AC50 [2]: 96300 nM (active)

N#Cc1ccc(CC(=NNC(=O)Nc2ccc(OC(F)(F)F)cc2)c2cccc(C(F)(F)F)c2)cc1
AC50 [6]: 363 nM (active) | AC50 [7]: 301 nM (active) | AC50 [8]: 692 nM (active) | AC50 [9]: 240 nM (active) | AC50 [10]: 297 nM (active)

NCCNCCN
outcome [1]: inactive

CCCCC(CC)COC(=O)/C=C\C(=O)OCC(CC)CCCC (stereo not given)
outcome [2]: inactive
